The supplement of paper PMC6555819

How the values were obtained:
Assay in all cases: PBM binding z-score (relative to random genomic background probes); higher = stronger binding; sequences stand for … in GC…GCGATTGACAGCGTAGAATGAAGG
[1] = test system: FXR:RXRa (NR concentration 270 nM, RXRa partner concentration 90 nM)
How it was run: (§1)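 Custom Agilent 4×180K protein-binding microarrays carried double-stranded probes, each with a 34-nt variable region. These regions held direct-repeat seeds, single-nucleotide variants, half-site ablations and random human genomic background sequences. Ligand-free nuclear receptor dimers were incubated on the arrays for 1 h, antibodies against each partner (one per run) detected binding, and scanned fluorescence was regression-normalized. Binding z-scores take the random background probes as reference.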

[2] = test system: LXRa:RXRa (NR concentration 270 nM, RXRa partner concentration 90 nM)
How it was run: as §1

[3] = test system: LXRa homodimer (NR concentration 270 nM)
How it was run: as §1

[4] = test system: LXRb:RXRa (NR concentration 270 nM, RXRa partner concentration 90 nM)
How it was run: as §1

[5] = test system: LXRb homodimer (NR concentration 270 nM)
How it was run: as §1

[6] = test system: PPARa:RXRa (NR concentration 270 nM, RXRa partner concentration 90 nM)
How it was run: as §1

[7] = test system: PPARg:RXRa (NR concentration 180 nM, RXRa partner concentration 90 nM)
How it was run: as §1

[8] = test system: PPARg:RXRa 270nM:90nM, anti-RXR (NR concentration 270 nM, RXRa partner concentration 90 nM)
How it was run: as §1

[9] = test system: PPARg:RXRa 30nM:10nM, anti-RXR (NR concentration 30 nM, RXRa partner concentration 10 nM)
How it was run: as §1

[10] = test system: PPARg:RXRa 90nM:30nM, anti-RXR (NR concentration 90 nM, RXRa partner concentration 30 nM)
How it was run: as §1

Sequence | PBM binding z-score [1] | PBM binding z-score [2] | PBM binding z-score [3] | PBM binding z-score [4] | PBM binding z-score [5] | PBM binding z-score [6] | PBM binding z-score [7] | PBM binding z-score [8] | PBM binding z-score [9] | PBM binding z-score [10]
GGAAGGAGGGCATTCGAGTTGATAGCATGGCGAT | 1.31 | 1.78 | 0.199 | 0.866 | 0.337 | 1.46 | 0.926 | 1.07 | -0.0182 | 0.639
AGATCGAGGGCAATGAGTTGATAGCACGGGTGGC | 0.45 | 0.121 | -0.246 | -0.143 | -0.369 | 1.14 | 1.16 | 0.568 | 0.0147 | 0.283
AACACAGGGTCATCGTAGGCCAGAGTACGCACAG | 7.22 | 6.21 | 1.53 | 4.44 | 0.922 | 5.84 | 5.85 | 5.7 | 1.96 | 4.21
GGAACGAGCGCAAGTTGATAGCAGAGTTTGATGG | -0.654 | -0.851 | -0.781 | -1.08 | -1.48 | -0.641 | 0.166 | -0.948 | -0.778 | -0.888
GCATATCGGTAATACAAGGTGAAAGTCCGATTGT | 0.694 | 0.4 | 0.294 | 0.243 | -0.333 | 0.84 | 0.415 | 0.8 | 0.385 | 0.634
GCTGCTAGGTCAACTGATAGTCAGCTAAAGCTCG | 4 | 2.78 | -0.18 | 1.91 | -0.159 | 3.77 | 2.91 | 3.17 | 0.765 | 2.41
CAAACTAGGTCACGAAAGGTCTAAGTCGAATGAC | 4.46 | 4.6 | 0.351 | 3.17 | 0.461 | 5.52 | 9.08 | 7.4 | 5.87 | 7.6
GATACAGGGTCAGCTAGCGGCCAGAGTATGGAAA | 4.95 | 2.67 | -0.847 | 2.34 | -0.774 | 4.56 | 3.77 | 3.29 | 0.52 | 2.01
GTACCAAGGTGGATAGGTCGTTGATGAGTAGGCG | -0.366 | -0.16 | -0.154 | -0.255 | -0.708 | 0.372 | 0.422 | 0.293 | -0.451 | 0.026
ACAGACAGTTGATGAAGGTAACTCAGGCTATCAT | 0.165 | -0.156 | -0.193 | -0.191 | 0.0371 | -0.00843 | 0.507 | -0.149 | -0.0201 | -0.134
TTACCAAGGTGAAGGTCGTTGAACCCTCTGTAGA | 3.72 | 3.95 | 1.78 | 2.99 | -0.723 | 3.27 | 3.46 | 4.28 | 2.15 | 3.9
CCTATTAGGTGACCATAAGGGCAACCGAAGCTCG | 0.883 | 0.519 | -0.266 | 0.209 | -0.299 | 1.81 | 1.73 | 1.56 | 0.344 | 0.657
GCGACTGGGACATCAGCAGGTTACCATAACTTAA | -0.41 | -0.456 | -0.462 | -0.188 | -0.768 | 0.248 | 0.495 | -0.264 | -0.28 | -0.281
CGAACTAGGTCAAGGACAGTGGATCTCCGCACGC | 3.06 | 1.85 | -0.0741 | 1.23 | -0.565 | 4.31 | 6.9 | 6.1 | 3.35 | 5.72
ACTAGCAGGCCAAGTTTGGGTCACGCAAACAAAG | 1.01 | 0.518 | -0.2 | 1.33 | -0.873 | 2.27 | 0.556 | 1.04 | -0.0172 | 0.546
GGAACGAGGGCATTCAAGTTGATAGCATGGCGAT | 1.18 | 1.46 | -0.583 | 0.241 | -0.723 | 1.52 | 1.12 | 0.948 | -0.0725 | 0.427
CCTATTAGTGGACCATAAGGGCAACCGAAGCTCG | 0.107 | 0.131 | 0.000985 | 0.0463 | 0.134 | 0.591 | 0.711 | 1.08 | 0.116 | 0.489
CCTAATGGGCCAAAGGTCATTGATTCCAATGCTC | 5.18 | 5.16 | 3.94 | 4.84 | 1.08 | 6.03 | 11.8 | 9.96 | 11.9 | 12.1
TCATATAGGTAAAAGGTGAACGTCGGTGTGGTAA | 2.13 | 2 | 0.308 | 1.96 | 0.0983 | 5.54 | 9.49 | 8.84 | 8.77 | 9.46
TTACCAAGGTGAATGGTCGTTGATGCACGCCTTG | 0.766 | 0.485 | -0.417 | 0.403 | -0.853 | 1.35 | 1.32 | 2.39 | 1.14 | 2.06
CCTACTGGGCCATCAGGTCATTGGTATCAACGTT | 1.47 | 1.25 | 1.08 | 1.78 | -0.424 | 2.91 | 2.98 | 3.68 | 1.17 | 2.79
ATATGTAAGTTATCGGGTCATTCAGTTTGCGCAT | 2.13 | 2.33 | 1.43 | 2.61 | 1.02 | 2.93 | 1.83 | 2.22 | 0.702 | 1.72
TCTAGTTGGTCACAGAGGTCACACACGACGGGTA | 4.73 | 4.98 | 3.92 | 4.46 | 1.51 | 4.84 | 4.45 | 5.18 | 4.12 | 5.26
TCTAGTTAGTCACGGAGGTCACACACGACGGGTA | 3.07 | 3.04 | 2.41 | 3.3 | 0.442 | 3.76 | 2.22 | 3.13 | 3.48 | 3.22
